Data published in PubChem BioAssay AID493240 (Broad Institute, 2011).
Among all 1,300 compounds or so, about 270 (21%) were called active. How the calls were made is not given here. The list is a sample of the results. Entries that show only a call come without a potency. Potency and affinity values are given separately.

Assay: cytotoxicity in parental SK-MEL-5 melanoma cells – cell-based, CellTiter-Glo, cherry-picked, set 3, orthogonal assay for MITF inhibitor project, dose response (AID 493240)
Conditions: SK-MEL-5 viability, ATP luminescence (CellTiter-Glo), 24 h; series mostly up to 35 µM

| SMILES | outcome |
| --- | --- |
| COC(=O)[C@@H]1C[C@]2(OC(=O)c3ccccc3)C=CC(=O)C[C@@H]2N1C(=O)OCc1ccccc1 | inactive |
| Cc1occc1C(=O)N/N=C/c1ccc(OCc2ccccc2)cc1 | inactive |
| CC(=O)SC(C[N+](=O)[O-])c1cn(C(C)=O)c2ccccc12 (centres undefined) | inactive |
| Cc1ccc(-c2cn3nc(C)c(C)nc3n2)cc1 | inactive |
| O=C(Nc1ccc(-c2nc3ncccc3o2)cc1)c1ccc([N+](=O)[O-])o1 | inactive |
| NC(=O)c1cc([N+](=O)[O-])ccc1NCc1ccc(N)cc1 | inactive |
| COc1ccc(-c2csc(Nc3ccccn3)n2)cc1OC | inactive |
| CC1CCN(C(=O)c2cc3ccccc3o2)CC1 | inactive |
| c1ccc(-c2cn3nc4c(nc3n2)CCCC4)cc1 | inactive |
| O=S(=O)(CC(CN1CCCCC1)N1CCCCC1)c1ccc2ccccc2c1 (centres undefined) | inactive |
| Cc1ccc(S(=O)(=O)CC(CN2CCCCC2)N2CCCCC2)cc1 (centres undefined) | inactive |
| O=C(Nc1ccccc1F)C(=O)Nc1cccc2ccccc12 | inactive |
| c1ccc(-n2ncc3c(NCc4cccs4)ncnc32)cc1 | inactive |
| COc1cccc(/C=N/Nc2ncnc3c2ncn3Cc2ccccc2)c1O | inactive |
| COc1cccc(C(=O)Nc2ccc3c(cc2=O)[C@@H](NC(C)=O)CCc2cc(OC)c(OC)c(OC)c2-3)c1 | inactive |
| CCc1nc2oc3ccc(C)cc3c(=O)c2cc1C(=O)OC | inactive |
| CCCNC(=O)COC(=O)c1ccccc1C(=O)c1ccc(Cl)c([N+](=O)[O-])c1 | inactive |
| O=C(COC(=O)c1ccc(F)c([N+](=O)[O-])c1)NC(=O)NCc1ccccc1 | inactive |
| CNC(=O)COC(=O)c1ccccc1C(=O)c1ccc(Cl)c([N+](=O)[O-])c1 | inactive |
| CCC(=O)Nc1cc(C(=O)OCC(=O)c2ccccc2Cl)ccc1C | inactive |
| Cc1cc(C(=O)O/N=C(\N)c2ccncc2)ccc1[N+](=O)[O-] | inactive |
| O=C(COC(=O)c1ccccc1C(=O)c1ccc(Cl)c([N+](=O)[O-])c1)NC1CC1 | inactive |
| CC(=O)OCCNc1cc(Sc2nc3ccccc3[nH]2)c2nonc2c1[N+](=O)[O-] | inactive |

| SMILES | outcome |
| --- | --- |
| CNc1oc(/C=C/c2cccc(OC)c2)nc1C#N | inactive |
| Cc1ccc2oc(Nc3nc(C)c(C)c(C)n3)nc2c1 | inactive |
| Cc1ccc2nc(-c3cccnc3)oc2c1 | inactive |
| CC(C)c1ccc(/C=N/Nc2ccc(C(=O)O)cc2)cc1 | inactive |
| O=C(NCc1csc(-c2cccs2)n1)C1CCC1 | inactive |
| CCOc1ccc2nc(NC(=O)Cc3cccs3)sc2c1 | inactive |
| CC(C)S(=O)(=O)c1csc(C(=O)Nc2ccc(F)cc2)c1N | inactive |
| C=CCn1c(C)cc(C2=NNC(=NC(C)(C)C)SC2)c1C | inactive |
| C=CCN=C1NN=C(c2ccc3c(c2)OCCO3)CS1 | inactive |
| O=C(NC1CC1)C1CCN(S(=O)(=O)c2ccc(Cl)c([N+](=O)[O-])c2)CC1 | inactive |
| CC(C)CN=C(NS(=O)(=O)c1ccccc1)C(Cl)(Cl)Cl | inactive |
| O=C(CN1CCCCC1)Nc1scc2c1c(=O)oc1ccccc12 | inactive |
| CC(C)C(=O)N1CCN(c2ccc(NC(=O)c3ccc([N+](=O)[O-])o3)cc2)CC1 | inactive |
| CN1CCN(c2ccccc2NC(=O)c2ccc([N+](=O)[O-])o2)CC1 | inactive |
| CCN1CCN(/C=N/c2nc3c(s2)CCCC3)CC1 | inactive |
| Oc1ccc(-c2nnc(SCC3CCCCC3)o2)cc1 | inactive |
| CC(=NNC(=S)N1CCN(c2ccccn2)CC1)c1nccs1 | inactive |
| COc1ccc(C(=O)CN2Cc3ccccc3C2=N)cc1 | inactive |
| O=C1CN(c2ccccc2)C(=S)N1C(=O)c1ccc(Br)cc1 | inactive |
| O=C(COC(=O)CCN1C(=O)/C(=C\C=C\c2ccccc2)SC1=S)Nc1cc(F)ccc1F | inactive |
| COc1cc(C(=O)Oc2c(CN3CCOCC3)cc(Cl)c3cccnc23)cc(OC)c1OC | inactive |
| C/C(=N\NC(=O)COc1ccccc1-c1ccccc1)c1ccccn1 | inactive |
| CCOC(=O)COc1ccc2ccccc2c1/C=C/[N+](=O)[O-] | inactive |

| SMILES | outcome |
| --- | --- |
| O=C(/C=C/c1ccc([N+](=O)[O-])s1)N1CCCCC1 | inactive |
| O=C(Nc1ccc(Cl)cc1)N1CC=CCC1 | inactive |
| NC(=O)c1c(NC(=O)c2cccnc2)sc2c1CCCCC2 | inactive |
| O=C(N/N=C/c1cc([N+](=O)[O-])ccc1N1CCNCC1)c1ccc([N+](=O)[O-])cc1 | inactive |
| OCC1CCCC(n2cnc3c(=S)nc[nH]c32)O1 (centres undefined) | inactive |
| CN(C)CCNC(=O)COc1ccc(C23CC4CC(CC(C4)C2)C3)cc1 | inactive |
| O=C(CSc1ccc(Cl)cc1)NC1CCCC1 | inactive |
| N#CC1=C(c2ccccc2)/C(=C/c2ccccc2)OC1=O | inactive |
| Cc1cc(C=C2C(=O)c3ccccc3C2=O)c(C)n1-c1ccccc1 | inactive |
| Cc1ccccc1-n1ncc2c([N+](=O)[O-])cc([N+](=O)[O-])cc21 | inactive |
| Cc1cc2oc(=O)cc(C)c2cc1NC(=O)CCC(=O)O | inactive |
| Cn1c(SC2=CS(=O)(=O)c3ccccc32)nc2ccccc21 | inactive |
| COc1ccc(C(=O)NC(=O)Nc2cc(C)ccn2)cc1 | inactive |
| Cc1cnn(C(=S)NCCc2ccccc2)c1 | inactive |
| Cc1cc(NCCCn2ccnc2)n2ncc(-c3ccccc3)c2n1 | inactive |
| CC(=O)c1ccc(N/C=C/C(=O)c2ccc(Br)cc2)cc1 | inactive |
| COc1ccc(C(=O)N/N=C/c2cc(Br)ccc2O)cc1OC | inactive |
| CCOc1cc(/C=C(/C#N)c2ccc(Cl)cc2)cc(Cl)c1OCC(=O)O | inactive |
| O=[N+]([O-])c1ccc(N/N=C/C=C/c2ccco2)cc1 | inactive |
| CCC(=O)N1CCN(c2ccc(NC(=O)c3ccc([N+](=O)[O-])o3)cc2)CC1 | inactive |
| Cc1ccccc1C(=O)N1CCN(c2ccc(NC(=O)c3ccc([N+](=O)[O-])o3)cc2)CC1 | inactive |
| CS(=O)(=O)N1CCN(c2ccc(NC(=O)c3ccc([N+](=O)[O-])o3)cc2)CC1 | inactive |
| O=C(Nc1ccc(N2CCN(C(=O)c3ccc(Cl)cc3)CC2)cc1)c1ccc([N+](=O)[O-])o1 | inactive |

| SMILES | outcome |
| --- | --- |
| CC(C)(C)c1ccc(C(=O)Nc2ccc(CC(=O)O)cc2)o1 | inactive |
| Cn1c(COc2ccccc2Br)nc2ccccc21 | inactive |
| C[C@H]1CCC[C@]2(C)C[C@H]3OC(=O)C(CN4CCCCCC4)[C@H]3C=C12 (some centres undefined) | inactive |
| COc1ccc(NC(=O)c2cc3ccccc3[nH]2)cc1 | inactive |
| COc1cc2nc(SCC(=O)NCc3ccco3)n(Cc3ccc(Cl)cc3)c(=O)c2cc1OC | inactive |
| O=C(NCc1ccco1)c1ccc(COCC(F)(F)F)cc1 | inactive |
| CCN(C(=O)c1ccco1)c1nc(-c2ccc(OC)cc2)cs1 | inactive |
| CCOCCCNC(=O)/C(C#N)=C/c1ccc([N+](=O)[O-])o1 | inactive |
| CC1CC(C)CN(C(=O)/C=C/c2ccc([N+](=O)[O-])s2)C1 (centres undefined) | inactive |
| COc1ccc(C(=O)C(CN2CCOCC2)c2ccccc2)cc1 (centres undefined) | inactive |
| CCNC(=O)CC1C(=O)N(c2ccc(F)cc2)C(=O)N1CCc1ccc(OC)cc1 (centres undefined) | inactive |
| COc1ccc(C(=O)C(CN2CCCC2)c2ccccc2)cc1 (centres undefined) | inactive |
| COc1ccc(C(=O)CCNc2ccc(F)cc2)cc1 | inactive |
| CC(C)(C)c1ccc(-c2cc(N)n[nH]2)cc1 | inactive |
| O=C(Nc1ccc(Cl)cc1)C1C2CCCCC21 (centres undefined) | inactive |
| CCOC(=O)N1C(=O)[C@@](CC)(c2ccccc2)N1C(=O)OCC | inactive |
| O=S1(=O)CCC(NC(=S)SCc2ccccc2Br)C1 (centres undefined) | inactive |
| O=C(CSCC(=O)Nc1ccccc1)N/N=C/c1c(O)ccc2ccccc12 | inactive |
| CCOC(=O)c1cn2nc(Oc3ccccc3)ccc2n1 | inactive |
| COc1ccc(/C=C2\SC(=S)N(CCCC(=O)NNC(=O)c3ccccc3O)C2=O)cc1 | inactive |
| CN(C)CCNc1ccc2nnn3c4ccc(O)cc4c(=O)c1c23 | inactive |
| O=C(Nc1ccccc1Cl)Nc1cccc2cccnc12 | inactive |
| COc1ccc2oc(=N)c(C(=O)Nc3ccccc3Cl)cc2c1 | inactive |

| SMILES | outcome |
| --- | --- |
| Cc1cc(C(=O)Nc2cccc(C(=O)O)c2)oc1C | inactive |
| CCSc1nc2c(cnn2-c2ccccc2)c(=O)n1N | inactive |
| O=C(O)c1cccc(N/N=C/c2ccc(OC(F)(F)F)cc2)c1 | inactive |
| COc1cc(C2C(C#N)=C(N)Oc3cc4c(cc32)OCO4)cc(OC)c1OC (centres undefined) | inactive |
| Clc1ccc(-c2c[n+](Cc3cccc(Cl)c3)c3n2CCC3)cc1 | inactive |
| O=C(C[n+]1cc(-c2ccc(F)cc2)n2c1CCC2)c1cccs1 | inactive |
| Nc1ccc(-c2nc3c(Cl)cc(N)cc3[nH]2)cc1 | inactive |
| C=CCSC(=S)NC1CCS(=O)(=O)C1 (centres undefined) | inactive |
| C/C(=N\NC(=O)C(C)Oc1ccc([N+](=O)[O-])cc1)c1ccccn1 (centres undefined) | inactive |
| O=C(/C=C/c1ccc([N+](=O)[O-])s1)N1CCCC1 | inactive |
| COc1ccc(C(=O)Nc2ccc3ccccc3c2)cc1OC | inactive |
| COc1ccc(NC(=O)c2cc(F)cc(F)c2)cc1Cl | inactive |
| COc1ccc(NC(=O)c2scc(S(=O)(=O)C(C)C)c2N)cc1 | inactive |
| O=C(/C=C/c1ccccc1)Nc1cccc(C(=O)O)c1 | inactive |
| O=C(Nc1ccccc1F)c1ccc2c(c1)OCO2 | inactive |
| Cc1cccc(OCC(=O)Nc2cccc(O)c2)c1 | inactive |
| CC1(C)Cc2c(sc(NC(=O)Nc3ccccc3)c2C(N)=O)CO1 | inactive |
| COc1cccc(/C=N/Nc2nc3ccccc3[nH]2)c1OC | inactive |
| O=C(Nc1ccc(-c2cn3c(n2)SCC3)cc1)c1ccco1 | inactive |
| NNC(=O)c1cc2ccccc2cc1O | inactive |
| CN(CC(=O)N1CCCCCC1)S(=O)(=O)c1ccccc1 | inactive |
| COC(=O)C1=C(CN2CCCc3ccccc32)NC(=O)NC1c1ccc(F)cc1 (centres undefined) | inactive |
